Screening data as filed in PubChem BioAssay.
Sampled rows, rich in hits. Any-hit rate of the full collection: about 1.1%.
TSG101-PTAP inh: blocks PTAP/TSG101 interaction to inhibit HIV-1 budding; Fluorescence polarization, FITC-PTAP peptide / Tsg101 binding; Potency, µM (top dose mostly 115 µM), inactives show top-dose activity change, negative = inhibition, most hits filed as inhibitors; 340,000 tested, under 10 active; active means well fitted inhibition curve with a large enough effect in the main read-out, with a control signal flat, not every such curve was filed as active; inconclusive means small, poorly fitted or top-dose-only effect, or effect the other way, or a change in a side signal; inactive means no such curve, though single readings can be large or run the other way; further: % of control where 0% means no effect
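Steps: Tsg101 binding domain dispensed (10 uM final), compounds pinned in DMSO, FITC-labeled PTAP-motif peptide added (50 nM final); after 20 min binding at room temperature, polarization measured.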
ALOX12 inh: blocks human arachidonate 12S-lipoxygenase; P18054; purified 12hLO, xylenol orange hydroperoxide absorbance; Potency, µM (doses to about 108 µM), inactives show at the highest dose activity change, negative = inhibition, usual class: inhibitors; actives 1.1% (n = 580,000); further: on the % scale 0 is the no-effect control and ±100 the full control effect
Target sequence (P18054 whole entry, looked up): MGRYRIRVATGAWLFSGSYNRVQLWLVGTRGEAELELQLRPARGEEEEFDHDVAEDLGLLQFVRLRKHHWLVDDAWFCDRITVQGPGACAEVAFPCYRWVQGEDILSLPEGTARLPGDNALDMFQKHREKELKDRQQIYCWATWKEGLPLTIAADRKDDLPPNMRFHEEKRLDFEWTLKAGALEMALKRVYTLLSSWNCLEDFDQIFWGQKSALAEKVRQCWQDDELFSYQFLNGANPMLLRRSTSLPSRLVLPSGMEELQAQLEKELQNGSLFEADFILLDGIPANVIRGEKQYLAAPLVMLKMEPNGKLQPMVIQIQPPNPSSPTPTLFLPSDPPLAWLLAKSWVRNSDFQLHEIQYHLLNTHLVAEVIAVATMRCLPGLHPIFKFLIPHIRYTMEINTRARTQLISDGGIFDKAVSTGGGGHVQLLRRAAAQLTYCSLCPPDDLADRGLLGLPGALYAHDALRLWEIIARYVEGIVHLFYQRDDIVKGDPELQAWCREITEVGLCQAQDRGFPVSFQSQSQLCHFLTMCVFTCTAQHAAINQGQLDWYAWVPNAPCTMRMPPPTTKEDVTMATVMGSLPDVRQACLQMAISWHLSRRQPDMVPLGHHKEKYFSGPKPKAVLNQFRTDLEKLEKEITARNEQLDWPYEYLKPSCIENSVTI
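Purified human 12hLO at 150 nM in 25 mM Hepes, 0.01% Triton X-100, pH 7.0, preincubated 15 min at room temperature with compound. Reaction started with 40 uM arachidonic acid, 30 min at room temperature. Hydroperoxide measured by Fe-xylenol orange, 573/405 nm absorbance ratio.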
USP2a block: blocks human ubiquitin-specific protease USP2a. O75604. USP2 core, Ub-CHOP2 coupled fluorogenic reporter, 485/531. Potency, µM (doses to about 38.3 µM), for the others: at the top dose activity change, negative = inhibition, most hits filed as inhibitors. actives 0.01% (n = 330,000);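 further: plate controls were DMSO wells for no effect and full inhibition by NEM control for full effect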
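Deubiquitinase activity read as fluorescence (485/531 nm) after Ub-CHOP2 cleavage activates the enterokinase reporter on its substrate; USP2 core 10nM, Ub-CHOP2 and substrate 25nM each, 30min compound preincubation then 60min RT; data normalized to NEM, curves fitted.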
Eya2 inh: inhibitors of human Eya2 phosphatase activity | O00167 | recombinant Eya2, OMFP fluorescence dephosphorylation (OMFP is methylfluorescein phosphate) | Potency, µM (highest dose often 76.9 µM), for the others: at the top dose activity, negative = inhibition, hits mostly inhibitors | actives 0.006% (n = 330,000) | AID 488837; further: on the % scale 0 is the no-effect control and ±100 the full control effect
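Eya2 (0.2 uM) preincubated 10 min at ambient with compound, then OMFP substrate added at 50 uM; 10 min reaction in 50 mM HEPES pH 7.5, 50 mM NaCl, 5 uM MgCl2, 0.05% BSA, 1 mM DTT. Fluorescence read at Ex 485/Em 525 nm.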
Starred values were filed as active, the others as inactive; ? = inconclusive; · = no result given; ! = not confirmed by another sample; [ ] = dose if it differs, or a comment. Unless noted, the call rests on the fitted dose curve; in most records, active means well fitted curve in the direction sought with a large enough effect; inconclusive means small, poorly fitted or top-dose-only effect, or another doubt; inactive means no such curve, though single readings can be large; an effect the other way counts as inactive or inconclusive. Potency means the concentration at half of the fitted maximal effect.

SMILES	TSG101-PTAP inh	ALOX12 inh	USP2a block	Eya2 inh
O=C(Nc1cccc(-c2nc3ccccc3s2)c1)[C@@H]1CCCN1C(=O)c1cccs1	·	40µM*	·	·
C#CCOCCOCCOCCNc1nc(N2CCN(C(=O)Cn3cc(CCCCN)nn3)CC2)nc(N2CCN(C(=O)Cn3cc(CCCN=C(N)N)nn3)CC2)n1	-2%	2.5µM*	-1%	19%
O=C1NCc2ccccc2CC12CCN(Cc1ccc(Oc3ccccc3)cc1)C2 (stereo unspecified)	·	35µM*	·	·
Cc1ccc(CNCc2c(C(=O)O)c(C)n(Cc3c(C)cc(C)cc3C)c2C)cc1	·	-55%	·	·
Cc1ccc(C(=O)NC(=S)NCC2CCCO2)cc1 (stereo unspecified)	-2%	10%	3%	3%
Cc1ccc2nc(C(C)(C)C)c(Cc3ccsc3)n2c1	·	6.3µM*	·	·
Cc1ccccc1NC(=O)c1sc2c(c1C)C(c1cccs1)CC(=O)N2 (stereo unspecified)	·	25µM*	·	·
Cc1nn(Cc2ccccc2)c2ncccc12	-1%	45µM*	0%	6%
CCOC(=O)C1CCCCN1Cc1cccc(OCc2ccccc2)c1 (stereo unspecified)	-2%	23%	-1%	-8%
COc1ccc(-c2cc(=S)ss2)cc1	·	18µM*!	·	·
COc1ccccc1-c1nnc([C@H]2CCN(Cc3ccccn3)C2)o1	·	96%[176 µM]	·	·
Cc1cc2nc(/C=C/c3cccc(C(F)(F)F)c3)sc2cc1C	·	-30%	·	·
COCC1CN(C)CC12CCN(Cc1ccc(C#N)cc1)CC2 (stereo unspecified)	·	63%	·	·
CC1CCCN(c2nc(-c3ccc(Cl)cc3)nc3ccccc23)C1 (stereo unspecified)	·	2%	·	·
O=C(c1ccccc1)N1CCC2(CC1)CC(N(Cc1ccc(F)cc1)C1CC1)CCO2 (stereo unspecified)	·	23%	·	·
Cc1cccc(OCC2(CNC(=O)c3cc(C)nn3C)C[C@@H](O)[C@@H](O)C2)n1 (stereo partly specified)	·	25µM*	·	·
CCCCCNC(=O)C(c1ccc(-c2ccccc2)cc1)n1c(=O)c(-c2ccccc2)nc2ccccc21 (stereo unspecified)	·	1%	·	·
C/C=C(/C)C(=O)OC1Cc2cc3ccc(=O)oc3cc2OC1(C)C (stereo unspecified)	·	-13%	·	·
O=C(Nc1ccccc1)N1CCCC(c2nn(-c3ccc(Cl)cc3)c(=O)[nH]2)C1 (stereo unspecified)	·	3%	·	·
Cn1c(=O)c2cc(NC(=O)Cc3ccccc3F)ccc2n1C/C=C/c1ccccc1	·	-18%	·	·
N#Cc1ccc(/C=N/Nc2ccccc2C(F)(F)F)cc1	·	10µM*	·	·
Cc1ccccc1CSCCNC(=O)Nc1ccccc1	-3%	-14%	-2%	-14%
O=C(Nc1ccccc1C(=O)O)c1cccc(NS(=O)(=O)c2ccc(Br)cc2)c1	-5%	40µM*	1%	3%
CCN(CC)C(=O)C1=C(C)N(Cc2ccc(OC)cc2)C(=O)C(CC(=O)NCCN2CCOCC2)C1 (stereo unspecified)	·	16µM*	·	·
C[C@@H](NS(C)(=O)=O)c1onc(-c2cccnc2)c1C(=O)O	·	56µM*	·	·
SMILES	TSG101-PTAP inh	ALOX12 inh	USP2a block	Eya2 inh
COC(=O)C(C)(C)NC(=O)c1cccc(CS(C)(=O)=O)c1	·	-16%	·	·
O=C(CSc1nncn1-c1cccc(Cl)c1)Nc1ccccc1C(=O)NCCc1ccccc1	·	-2%	·	·
O=[S+]([O-])(c1ccccc1)N1CC2(CCCCN2CC2CC2)Cc2ccccc21 (stereo unspecified)	·	8%[6.33 µM]	·	·
CCCn1c(=O)n(CC(=O)NCc2nnc3n2CCC3)c2ccccc21	·	1%	·	·
CCOCCCn1c(=O)c2ccccc2n2c(=S)[nH]nc12	-3%	4µM*	0%	1%
CN(C)CCCn1c(=S)[nH]c2sc3c(c2c1=O)CCCC3	1%	14µM*	-1%	2%
CC1C/C(=N/NC(=S)Nc2ccc(SC(F)F)cc2)CC(C)(C)C1 (stereo unspecified)	·	28µM*	·	·
Cc1ccccc1[C@H]1C[C@@H](O)[C@@H](O)[C@@H]1NC(=O)c1nc2ccccc2s1	·	45µM*	·	·
COc1cccc(OC)c1C(=O)OCc1ccccc1Br	·	-5%	·	·
CCN1CCN(c2nc3ccccc3nc2C(C#N)S(=O)(=O)c2ccc(OC)cc2)CC1 (stereo unspecified)	·	18µM*	·	·
Cc1cccc(C2CC3(CC(C)(C)NC(=S)N3)Oc3cc(O)ccc32)c1 (stereo unspecified)	-9%	40µM*	1%	1%
O=C1CSC(=S)N1N=Cc1ccccc1O	0%	6.3µM*	·	·
O=C1ON=C(c2ccccc2)/C1=C/c1ccco1	-7%	7.9µM*	-1%	-10%
O=C(CC1CCCCC1)N1CCC2(CC1)NC(=O)N(c1ccccc1)N2	·	7.1µM*	·	·
Cc1ccsc1C(=O)C1CCCN(Cc2ccc(C#CC(C)(C)O)cc2)C1 (stereo unspecified)	·	0%	·	·
CN(C)c1ccc(C(=O)Nc2nc3c(s2)CCCC3)cc1	1%	?	3%	7%
Cc1ccc(N2CCN(CC(O)COc3cccc(C)c3)CC2)cc1 (stereo unspecified)	-7%	-17%	-1%	0%
Cc1cccc(C)c1NC(=O)CN1C(=O)S/C(=C\c2cccn2-c2cccc(C(=O)O)c2)C1=O	-5%	-26%	1%	-1%
O=C(O)C/C(=C/c1cccc(Br)c1)c1nc2ccccc2s1	·	28µM*	·	·
Cc1c(-c2ccccc2)oc2c(C(=O)NC(C)C)cccc2c1=O	·	-21%	·	·
S=C1NC[C@H](c2ccccc2)N1CCCCC1CCCCC1	-5%	35µM*	0%	-28%
Cc1cccc(C)c1N1C(=O)C(CCc2ccccc2)N(C(=O)c2ccc(F)cc2)c2ccccc21 (stereo unspecified)	·	8%	·	·
Cc1ccc(-c2cc(-c3n[nH]c(=S)o3)c3ccccc3n2)cc1	0%	2.2µM*	-17%	6%
COC(=O)C(C)OC(=O)/C=C/c1ccc2ccccc2n1 (stereo unspecified)	·	-1%	·	·
Nc1nc(-c2cccs2)cs1	-7%	·	1%	4%
SMILES	TSG101-PTAP inh	ALOX12 inh	USP2a block	Eya2 inh
CCOc1ccc(NC(=S)Nc2cc(C)[nH]n2)cc1	-4%	40µM*	-1%	0%
Cc1nc(NC(=O)CSc2nccn2C)sc1C(=O)N(C)C	-1%	18µM*	2%	6%
Cc1nc(CCNC(=O)Cc2ccsc2)no1	·	35µM*	·	·
O=C1C(=Cc2cccc(O)c2O)SC(=S)N1CCCN1CCOCC1	·	6.3µM*	·	·
O=S(=O)(c1ccccc1)N1CCC(N2CCCCCC2)CC1	-8%	4.5µM*	8%	5%
CC1CCc2c(sc(Nc3nc4c(F)cccc4s3)c2C(N)=O)C1 (stereo unspecified)	-8%	45µM*	2%	-6%
COC(=O)c1ccc2c(c1)C(C)(C)C(/C=C/c1ccc(OC)c(OC)c1OC)=[N+]2C	0%	2.5µM*	2%	-2%
O=S1(=O)CC(N2CCCC2)CN1Cc1cn(Cc2cccc(Cl)c2)nn1 (stereo unspecified)	·	0%	·	·
Cc1ccc(-c2cc3c(=O)n(CCNC(=O)Cc4ccc(Cl)cc4)ccn3n2)cc1C	·	40µM*	·	·
CC[C@@]1(C(=O)OC)N[C@H](CN(C)C(=O)COC)[C@@H]2C(=O)N(C)C(=O)[C@@H]21	2%	5µM*	-1%	1%
